Screening results from PubChem BioAssay.
An excerpt weighted towards active compounds, which were near 10% of everything screened.
PLK1 PBD block: inhibitors of human PLK1 polo-box domain binding; P53350; Potency, µM, most hits filed as inhibitors; 2.8% of 360,000 active; Plk1 PBD binding of FITC phosphopeptide, fluorescence polarization; further: series mostly up to about 57 µM; nearly all actives have a fitted effect of over 65% in size
CCT modulator: changes cytosolic chaperonin activity; purified chaperonin ATPase assay, HTRF ADP detection, 30 min; activity change, % (no concentration beside the values), hits read low; 0.3% of 360,000 active; in the data active means activity change below about -30%
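TRiC at 40 or 20 nM final (batch-dependent) in 30 mM Tris pH 7.4, 100 mM KCl, 5 mM MgCl2, 1 mM DTT, with compound at single 76 uM and 10 uM ATP, 30 min at 37 deg C. ADP detected by HTRF Transcreener, 665/615 ratio.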
Mm-Cpn inhibitor: blocks the Methanococcus maripaludis chaperonin Mm-Cpn; Potency, µM (series often up to 76.9 µM), most hits filed as inhibitors; 0.031% of 330,000 active; AID 504842; purified Mm-Cpn ATPase, ADP Transcreener TR-FRET; further: nearly all actives have a fitted effect of over 80% in size
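Compound-treated chaperonin, 25 nM final, turns over 10 uM ATP at 37°C for 30 min following a 10 min preincubation; ADP generated competes with ADP-d2 for Eu-cryptate antibody, lowering FRET.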
Sfp PPTase inh: blocks B. subtilis Sfp PPTase activity. Q9F4F7. Biochemical Sfp PPTase activity, qHTS. Potency, µM, actives largely listed as inhibitors. 3.5% of 310,000 active;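 further: the enzyme is Sfp with the accession as filed and its product quenches rhodamine fluorescence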
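With Hepes-Na pH 7.6 buffer containing 10 mM MgCl2, Sfp (15 nM) modified BHQ-2-YbbR (12.5 uM) using rhodamine-CoA (5 uM). Two reads 30 minutes apart at 525/598 nm yielded each well's rate.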
VDR inhibitor: vitamin D3 receptor (human) inhibition. VDR-SRC2-3 peptide fluorescence polarization, 2 h. 0.93% of 400,000 active. Potency, µM, usual class: inhibitors
Target sequence (P11473 whole entry, looked up): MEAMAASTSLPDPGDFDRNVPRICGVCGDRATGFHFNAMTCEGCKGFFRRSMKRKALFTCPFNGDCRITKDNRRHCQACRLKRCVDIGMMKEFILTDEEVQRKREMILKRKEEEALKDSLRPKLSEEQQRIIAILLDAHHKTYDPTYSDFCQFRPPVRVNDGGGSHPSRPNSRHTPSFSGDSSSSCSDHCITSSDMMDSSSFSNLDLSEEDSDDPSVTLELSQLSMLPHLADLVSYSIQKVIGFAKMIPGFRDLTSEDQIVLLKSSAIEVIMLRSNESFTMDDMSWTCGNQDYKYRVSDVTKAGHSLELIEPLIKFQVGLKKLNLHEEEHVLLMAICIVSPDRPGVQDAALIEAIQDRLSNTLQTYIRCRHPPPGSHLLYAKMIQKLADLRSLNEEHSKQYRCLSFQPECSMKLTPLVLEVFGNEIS
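Signal is fluorescence polarization, reporting how far test compounds block the interaction of VDR with the SRC2-3 coregulator peptide after a 2 h room-temperature incubation.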
G9a inh: G9a (human) methyltransferase inhibition. 8.8% of 350,000 active. Q96KQ7. Potency, µM (doses to about 102 µM), usual class: inhibitors. G9a H3K9 monomethylation, AlphaScreen, 2 h. AID 504332; further: nearly all actives have a fitted effect of over 75% in size
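Using a bead-based AlphaScreen, monomethylated H3K9 product from 2 h room-temperature reactions (G9a 20 nM, peptide 500 nM, SAM 20 uM) was detected with 0.5 ug/mL rabbit anti-H3K9me1 antibody.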
Hits are given with their value; – = inactive; ? = inconclusive; · = not tested or not shown; ! = not confirmed by another sample; [ ] = dose if it differs, or a comment. Unless noted, the call rests on the fitted dose curve; in most records, active means well fitted curve in the direction sought with a large enough effect; inconclusive means small, poorly fitted or top-dose-only effect, or another doubt; inactive means no such curve, though single readings can be large; an effect the other way counts as inactive or inconclusive.

SMILES	PLK1 PBD block	CCT modulator	Mm-Cpn inhibitor	Sfp PPTase inh	VDR inhibitor	G9a inh
O=C(Cc1ccc(Br)cc1)Nc1ncc([N+](=O)[O-])s1	?	–	–	–	–	28µM
CCOC(=O)CSc1nc(C2CC2)nc2ccccc12	–	–	–	89µM	–	–[12.7 µM]
CSc1ccccc1NC(=O)C1CCCO1 (stereo not drawn)	–	–	–	79µM	–	16µM
CCC(C)NCCOCCOc1ccc(Cl)c(C)c1C (stereo not drawn)	–	–	–	–	–	?
Cc1nnc(SCC(=O)N(CC(C)C)C2CCS(=O)(=O)C2)s1 (stereo not drawn)	–	–	–	·	–	?
Oc1c(C=Nc2ccccc2)sc(=S)n1Cc1ccccc1	–	–	–	–	–	–
CCOC(=O)Cn1c(=O)n(-c2ccc(Cl)cc2)c2nc(-c3ccc(Cl)cc3)nc(C(N)=O)c21	·	·	·	·	–	–
COc1ccc(-n2nnnc2SCC(=O)c2ccc(O)c(O)c2)cc1	–	–	–	–	–	?
CS(=O)(=O)NC(=O)CCC/C=C\C[C@H]1C(=O)C[C@@H](O)[C@@H]1/C=C/[C@@H](O)COc1ccccc1	·	·	·	–	–	·
CCS(=O)(=O)n1nc(C(=O)N2CCOCC2)nc1N	–	–	–	–	–	?
O=C(NCCc1ccccc1)c1sc2ncccc2c1-n1cccc1	·	·	·	·	–	–
CCOC(=O)CC1Sc2ccccc2NC1=O (stereo not drawn)	–	–	–	?	–	10µM
O=C(c1ccco1)N1CCN(C(=O)c2ccco2)CC1	–	–	·	·	·	·
CCOc1cc(/C=C2/SC(=S)N(CC(=O)O)C2=O)ccc1OC(=O)c1cccs1	?	–	–	4.5µM	?	?
CN(C)c1ccc(C(CNC(=O)c2ccccc2Br)c2c[nH]c3ccccc23)cc1 (stereo not drawn)	–	–	–	–	–	10µM
CCN(CC)S(=O)(=O)c1ccc(N2CCCCC2)c(NC(=O)C2=COCCO2)c1	–	–	–	·	–	–
COc1ccc(/C=C2/SC(=S)N(NS(=O)(=O)c3ccccc3)C2=O)cc1	?	–	–	–	?	?
C[N+](C)(C)CCC(=O)c1cccc2ccccc12	·	·	·	18µM	2µM	0.5µM
Cc1cc(C)cc(NC(=O)c2nccnc2C(=O)O)c1	–	–	–	?	–	25µM
O=C(c1nnsc1S(=O)c1ccc(Cl)cc1)N1CCOCC1 (stereo not drawn)	1.1µM	–	–	56µM	7.9µM	32µM
CCn1c(O)c(/C=N/n2cnnc2)sc1=S	–	–	–	45µM	–	18µM
CNc1ccc(Br)cc(C(=O)/C=C/c2cccc(OC)c2OC)c1=O	–	–	–	13µM	–	8.9µM
Cc1ccccc1CN1C(=O)c2ccccc2Sc2ccc(C(=O)NC3CCCCC3)cc21	·	·	·	·	–	–
Oc1ccc(Br)cc1-c1cc(-c2ccco2)[nH]n1	–	–	–	–	–	?
Cc1ccc(CN(CC(O)COc2cccc3[nH]cc(C)c23)C(C)(C)C)cc1 (stereo not drawn)	–	–	–	–	–	50µM
SMILES	PLK1 PBD block	CCT modulator	Mm-Cpn inhibitor	Sfp PPTase inh	VDR inhibitor	G9a inh
O=C(O)CC(NNC(=O)c1ccccc1)C(=O)Nc1cccc([N+](=O)[O-])c1 (stereo not drawn)	–	–	–	–	–	50µM
CCC(CO)Nc1ncnc2c1cnn2-c1ccc(C)cc1 (stereo not drawn)	·	·	·	·	–	–
COc1ccc(OC)c(CN2CCN(C(=O)c3ccc(S(=O)(=O)Nc4ccccc4F)cc3)CC2)c1	–	–	–	·	–	–[12.7 µM]
Cc1ccc(-c2nnnn2-c2ccc(C)cc2)cc1	17µM	–	–	–	?	–
CCOc1ccc(CNC(=O)C2CCN(C(=O)c3sccc3-n3cccc3)CC2)cc1	·	·	·	·	–	–
Cc1ccc(/C=C2/NC(=O)N(Cc3ccccc3F)C2=O)s1	–	–	–	–	–	–
c1csc(CNc2ncnc3ccc(-c4ccoc4)cc23)c1	·	·	–	–	31.6µM!	–[12.7 µM]
FC(F)(F)c1cnc(Nc2ccc(N3CCOCC3)cc2)c(Cl)c1	–	–	–	–	–	22µM
CCN(CC)CCCOc1ccc(C)cc1Br	–	–	–	–	–	20µM
O=C1CCCc2oc3c(c21)CCCC3	–	–	–	–	–	50µM
COc1ccc(NC(=O)CN(C)C(=O)c2ccc(N3CCCCC3)c([N+](=O)[O-])c2)cc1	–	–	–	·	–	50µM
